Rows were chosen to be rich in hits. Some 4.6% of all compounds tested hit in one or more screens of this group.
tim23-1 inh = growth inhibitors of tim23-1 mutant yeast, primary screen, luminescence, uHTS | S. cerevisiae tim23-1 growth, BacTiter-Glo luminescence, 24 h | inhibition, % at 20 µM | AID 463212, 2010 | 330,000 compounds, 1.3% hits;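 active = growth inhibition of the mutant yeast at or above 50%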;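 also: temperature-sensitive mutant grown at 25 °C; plate controls were DMSO-treated mutant yeast for no effect and medium wells lacking yeast for full effect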
NALP3 yeast inh = NALP3 inflammasome inhibitors in reconstituted yeast, primary screen, luminescence, uHTS | 330,000 compounds, 0.39% hits | AID 2825, 2010 | Yeast reconstituted NLRP3/ASC/caspase-1, beta-gal luminescence, 24 h | inhibition, % at 10 µM;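 active = inhibition of 50% or more; inactive = inhibition below 50%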;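 also: plate controls were induced DMSO wells for no effect and uninduced yeast grown without galactose for full effect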
tim10-1 inh = growth inhibitors of tim10-1 mutant yeast, primary screen, luminescence, uHTS. AID 463190, 2010. S. cerevisiae tim10-1 ts strain growth, BacTiter-Glo, 24 h. 330,000 compounds, 2.2% hits. inhibition, % at 20 µM;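 active = inhibition of at least 40%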;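 also: mutant grown at 25 °C; 0% = DMSO wells with yeast and 100% = wells holding no yeast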
PfHsp90 yeast 2 = growth inhibition of PfHsp90-expressing yeast, primary screen, antimalarial PfHsp90 inhibitor project, S. cerevisiae, BacTiter-Glo luminescence, single point, set 2 | BacTiter-Glo ATP, 48 h; yeast lacking PDR1 and PDR3 efflux regulators | AID 504621, 2011 | inhibition, % at 9.4 µM | 310,000 compounds, 0.32% hits;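 active = every replicate shows inhibition above about 80%, whatever the replicate mean, limit read from the data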;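 also: 0% = DMSO neutral controls and 100% = 20 µM radicicol positive controls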
SKKanGAS inh = S. pyogenes SKKanGAS growth inhibitors in kanamycin, primary screen, streptokinase expression inhibitor project, SKKanGAS strain, BacTiter-Glo luminescence; AID 1662, 2009; inhibition, % at 7.5 µM; 300,000 compounds, 1.3% hits; 6 h;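 active = mean replicate score, as percent of positive control median, at least 50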;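 also: strain carries kanamycin resistance gene driven by streptokinase promoter and grows in 40 µg/ml kanamycin; loss of luminescence reflects streptokinase promoter inhibition or plain growth inhibition; 0% = median of DMSO wells and 100% = positive control at its reference dose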
TIM10 inh = growth inhibitors of isogenic TIM10 control yeast, primary screen, counter-screen for tim10-1 yeast inhibitor project, luminescence, uHTS; S. cerevisiae TIM10 strain growth, BacTiter-Glo luminescence, 24 h; inhibition, % at 10 µM; 330,000 compounds, 1.4% hits; AID 463195, 2010;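 active = inhibition of 40% or more at the single tested concentration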;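 also: wild-type TIM10 isogenic control strain grown at permissive 25 °C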
tim10-1 conf = growth inhibitors of tim10-1 mutant yeast, confirmation, single concentration, luminescence, S. cerevisiae. shares compounds with tim10-1 inh. S. cerevisiae tim10-1 ts strain growth, BacTiter-Glo, 24 h. inhibition, % at 20 µM. 7,400 compounds, 56% hits. AID 463213, 2010;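 active = inhibition of yeast growth at or above a set limit in either of two repeat tests at 20 µM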;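 also: tim10-1 mutant grown at permissive 25 °C to find synthetic lethal compounds; 0% = DMSO yeast wells and 100% = medium wells without yeast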
Starred values were filed as active, the others as inactive; ? = inconclusive; . = no result given.

SMILES | tim23-1 inh | NALP3 yeast inh | tim10-1 inh | PfHsp90 yeast 2 | SKKanGAS inh | TIM10 inh | tim10-1 conf
CCCn1c(NC(=O)c2ccc(Br)cc2)nc2ccccc21 | -1 | 7 | 24 | . | -5 | 11 | .
O=C(NCC1CCCCC1)c1cccc([N+](=O)[O-])c1 | 21 | 28 | 3 | 12 | -5 | -8 | .
CCn1c(C(=O)O)c(CC(=O)Nc2ccccc2OC)c2ccccc21 | 3 | 3 | -8 | 21 | 9 | 12 | .
CN(CC(=O)Nc1cccc(F)c1)C(=O)CN1C(=O)NC2(CCCC2)C1=O | 11 | 3 | 5 | 19 | . | 0 | .
CN(C)S(=O)(=O)N1CCN(c2cc(Cl)ccc2Cl)CC1 | 28 | 14 | 43* | 2 | 5 | -13 | 20
CC(C)CCNC(=O)NC(=O)COC(=O)/C=C/c1cccc([N+](=O)[O-])c1 | 18 | 16 | 42* | 3 | 7 | 25 | 18
COc1ccc(N2CCN(C(=O)c3ccc(CS(=O)(=O)c4ccc(OC)cc4)o3)CC2)cc1 | 5 | -2 | 16 | 31 | -4 | 8 | .
Cc1ccc(/C=N/c2sc(Cc3ccccc3)c(C)c2C(N)=O)o1 | 49 | 11 | 48* | 6 | 2 | 33 | 46*
C[n+]1cccc2c(Br)ccc([O-])c21 | 9 | 15 | 21 | -6 | -1 | 13 | .
Cc1ccc(N2Cc3ccccc3C2=S)cc1 | 31 | 31 | 42* | -68 | 7 | 3 | 26
O=C(CN1C(=O)NC2(CCCC2)C1=O)Nc1cc(Cl)ccc1Oc1ccccc1 | 5 | 11 | 1 | 9 | . | -9 | .
O=C(Nc1nnc(C2CCCCC2)s1)c1ccco1 | 32 | 13 | 45* | -28 | 10 | 24 | 35*
CC(C)c1ccc(NC(=O)C2CC3CCC2C3)cc1 (configuration not stated) | 37 | 44 | -15 | 2 | 9 | 22 | .
CCOc1ccc(C(=O)C(C)OC(=O)Cn2[nH]c(=O)c3ccccc3c2=O)cc1 (configuration not stated) | 7 | 15 | 20 | -1 | -7 | 1 | .
CS(=O)(=O)c1ccc2nc(NC(=O)c3cccc(NS(=O)(=O)c4ccc(F)c(F)c4)c3)sc2c1 | 6 | 19 | 12 | -10 | 37 | -1 | .
COc1cc(/C=C2\SC(=S)N(Nc3ccccc3)C2=O)ccc1O | 29 | -15 | 51* | 17 | 27 | 31 | 20
Cc1ccc(N=Nc2c(N)[nH]n3c(=O)cc(-c4ccccc4)nc23)cc1 | 34 | 25 | 50* | . | . | 11 | 27
COc1ccc(-c2csc3ncnc(NCCN4CCOCC4)c23)cc1 | 25 | 10 | 19 | -4 | -4 | 11 | .
CC(C)(C)C(=O)Nc1nnc(SCC(=O)NC2CCCC2)s1 | 5 | -2 | 2 | 5 | -5 | -4 | .
CCc1ccc(OCCNC(=O)c2ccco2)cc1 | 1 | 22 | -17 | 0 | 11 | 6 | .
Cc1cc(/C=N/n2cnnc2)c(C)n1-c1ccc(OCc2ccccc2F)cc1 | 36 | 10 | 46* | -45 | 25 | 39 | -3
O=C(NNC(=S)Nc1cccc(C(F)(F)F)c1)c1ccc(Cl)cc1Cl | 40 | 16 | 52* | -32 | 67* | 17 | 46*
O=C1CC(SCc2nc3ccccc3[nH]2)C(=O)N1c1cccc(Cl)c1 (configuration not stated) | 22 | 4 | 40* | -42 | 31 | 26 | 35*
COc1ccc(C)cc1NC(=O)c1ccc2c(=O)n3c(nc2c1)CCCCC3 | 36 | 14 | 41* | 7 | 11 | -2 | 6
O=C(O)COc1c(-c2ccco2)oc2ccccc2c1=O | 0 | -8 | -3 | 20 | -2 | 14 | .
SMILES | tim23-1 inh | NALP3 yeast inh | tim10-1 inh | PfHsp90 yeast 2 | SKKanGAS inh | TIM10 inh | tim10-1 conf
NNc1nc2sc3c(c2c(=O)n1Cc1ccccc1)CCC3 | 24 | 23 | 54* | -2 | 12 | 18 | 22
CC(=O)N1CCN(c2ccc(NC(=O)C(C)Oc3ccc(Cl)cc3Cl)cc2)CC1 (configuration not stated) | 19 | 21 | 45* | -36 | 4 | 24 | 31*
COc1ccc(COc2ncnc3ccc(Br)cc23)cc1F | 26 | 18 | -30 | -4 | -4 | 3 | .
Nc1nc(-c2ccc(Br)cc2)cs1 | 44 | 31 | 56* | -17 | 3 | 32 | 46*
CC(NC(=O)Nc1cccc([N+](=O)[O-])c1)(C(F)(F)F)C(F)(F)F | 40 | 15 | 42* | 21 | -10 | 22 | 33*
COc1cc(-c2cc(-c3nnco3)c3ccccc3n2)cc(OC)c1OC | 27 | 6 | 14 | . | 4 | 6 | .
CCOc1ccc(N(Cc2ccc(OC)cc2)C(=O)c2ccco2)cc1 | 24 | -2 | 44* | 22 | 5 | 9 | 20
O=C1C=C(NC(=O)Nc2ccc(Cl)c(Cl)c2)CCC1 | 18 | 17 | 43* | -22 | ? | 30 | 46*
CCCCn1c(N)c(N(CC(C)C)C(=O)CSC(C)C(=O)Nc2cc(C)on2)c(=O)[nH]c1=O (configuration not stated) | -10 | 20 | -12 | 30 | -8 | 1 | .
Cc1ccc(N/C(=N/S(=O)(=O)c2cccs2)c2ccccc2)c(C)c1 | 15 | -14 | 46* | -77 | 0 | 21 | 18
CC(=O)N(C(C)=O)c1c(C#N)c(C)n(-c2ccccc2)c1C(=O)c1ccccc1 | 37 | 19 | 41* | 3 | 8 | 20 | 20
Clc1ccc(C2=CC(c3ccco3)n3ncnc3N2)cc1 (configuration not stated) | 24 | 17 | 43* | -4 | 10 | 29 | 33*
Cc1cc2nc(Cl)c(Cl)nc2cc1C | 3 | -16 | 9 | 3 | -4 | -15 | .
CN(C1CCCCC1)S(=O)(=O)c1cccc(C#N)c1 | 14 | -7 | 2 | 16 | -14 | 7 | .
Cc1ccc(C)c(N2CCN(C(=O)c3ccc4nc(-c5ccco5)c(-c5ccco5)nc4c3)CC2)c1 | 2 | 6 | 44* | . | 30 | 5 | 37*
CCOc1ccc(-c2[nH]ncc2Oc2cccc(OC)c2)c(O)c1 | 16 | 9 | 38 | 1 | 26 | -6 | .
